Screening data deposited in PubChem BioAssay by several laboratories.
Tat export inh = E. coli Tat transport inhibition | E. coli MC4100 TorA-mCherry Tat export, fluorescence | inhibition, % at 10 µM | 0.036% of 340,000 active | AID 488895;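 active = mean replicate inhibition at least 50% and at least half of replicates individually reaching 50%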;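 note: exported cargo escapes ClpAP degradation while cytoplasmic cargo is degraded and loses fluorescence; 0% = median of neutral control wells and 100% = median of NaSCN control wells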
AddAB inh = less growth of phage-infected E. coli with AddAB | E. coli expressing H. pylori AddAB, absorbance growth | inhibition, % at 11.9 µM | 0.29% of 330,000 active; in the data active = inhibition above about 12%;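 note: 0% = vehicle wells of infected cells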
E coli growth-1 = blocks Escherichia coli growth | AID 1053175 | 0.21% of 330,000 active | OD600 absorbance (no concentration beside the values) | OD600, 23 h; hits give low values;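 active = OD600 absorbance below the run mean of sample wells minus 3.6 SD, in any replicate, cut at about 0.56 in these data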
E coli growth-2 = counter-screen for AddAB inhibitors: E. coli growth inhibition; E. coli V3065 growth, OD600 absorbance, 18 h; inhibition, % at 11.9 µM; 0.27% of 330,000 active; AID 449728;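 active = inhibition above the campaign's mean inhibition across all tested compounds plus 3 SD, cut at about 9.9% in these data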;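 note: uninfected addAB+ strain grown without phage in ampicillin broth; 0% = DMSO wells and 100% = ciprofloxacin 0.95 µg/ml wells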
phage Ecoli inh = E. coli growth loss with phage present; inhibition, % at 11.9 µM; 0.26% of 360,000 active; growth absorbance; in the data active = inhibition above about 11%
AddAB conf = growth loss of T4-infected E. coli expressing H. pylori AddAB, confirmed; 64% of 880 active; inhibition, % at 11.9 µM; E. coli V3065 expressing H. pylori AddAB, T4 phage, OD; T4 phage with gene 2 nonsense mutations; shares compounds with AddAB inh;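 active = mean inhibition above a set limit taken from the earlier primary screen, cut at about 13% in these data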;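 note: higher means less bacterial growth since AddAB block lets phage replicate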
RecBCD counter = counter-screen: growth loss of RecBCD+ E. coli with mutant T4 phage; AID 488955; shares compounds with AddAB inh; inhibition, % at 11.9 µM; 73% of 880 active; E. coli V66 + mutant T4 phage, OD growth;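 active = mean inhibition above the mean of solvent-only control wells plus 3 SD, cut at about 4% in these data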;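 note: optical density read after an 18 h incubation at 37 °C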
bact viab count = reduces bacterial viability, AddAB inhibitor counter-screen. inhibition, % at 11.9 µM. 35% of 880 active. shares compounds with AddAB inh. absorbance (AddAB counterscreen). AID 488956; in the data active = inhibition above about 25%
RecBCD conf = growth loss of phage-infected V66 E. coli, RecBCD confirmation screen; shares compounds with phage Ecoli inh; E. coli V66 + T4 2- phage, growth OD; inhibition, % at 11.9 µM; 45% of 890 active;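 active = mean inhibition over triplicates exceeding the hit threshold derived in the original primary screen, cut at about 11% in these data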
Ecoli viability = bacterial viability inhibition counter-screen for RecBCD; AID 651983; E. coli viability, absorbance (OD) growth; 29% of 890 active; inhibition, % at 11.9 µM; shares compounds with phage Ecoli inh; in the data active = inhibition above about 20%;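 note: E. coli strain V66 grown with compound alone and no phage infection; 0% = bacteria with DMSO vehicle only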
AddAB phage OD = growth loss of phage-infected AddAB E. coli, RecBCD counter-screen; shares compounds with phage Ecoli inh; E. coli expressing H. pylori AddAB + T4 phage, OD growth; gene 2 mutant T4, recBCD-deleted host; inhibition, % at 11.9 µM; 45% of 890 active;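 active = mean inhibition above the solvent-only control wells' mean plus 3 SD, cut at about 22% in these data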;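 note: higher means less bacterial growth from phage killing when AddAB is blocked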
The depositor's hits bear a star; nt = no result given. Shown are actives, neighbours in structure and some others; about 0.51% of the full set was active somewhere.

SMILES | Tat export inh | AddAB inh | E coli growth-1 | E coli growth-2 | phage Ecoli inh | AddAB conf | RecBCD counter | bact viab count | RecBCD conf | Ecoli viability | AddAB phage OD
CCCCC(=O)NC(c1ccco1)c1cc(Cl)c2cccnc2c1O (stereo not given) | 2.0 | 16.4* | 0.707 | 24.1* | 20.6* | 17.7* | 17.6* | 15.1 | 10.3 | 12.4 | 15.2
CCn1cc(C(=O)O)c(=O)c2cc(F)c(N3CCN(C(=S)NC(=O)c4ccccc4)CC3)cc21 | 21.4 | 100.7* | 0.077* | 101.5* | 82.3* | 99.1* | 100.2* | 102.9* | 99.5* | 99.6* | 99.8*
COc1c(N2CCN(C(=S)Nc3ccc(F)cc3)C(C)C2)c(F)cc2c(=O)c(C(=O)O)cn(C3CC3)c12 (stereo not given) | 76.3* | 98.9* | 0.0735* | 99.1* | 72.9* | 97.5* | 98.5* | 99.8* | 13.5* | 14.1 | 101.5*
Cc1ccc(C(=O)Nc2ccc3ccccc3n2)cc1 | -4.3 | 3.8 | 0.664 | -1.3 | 1.5 | nt | nt | nt | nt | nt | nt
CCN(CC)CCNC(=O)c1cn(CC)c2cc(N3CCN(C)CC3)c(F)cc2c1=O | 35.0 | 100.4* | 0.0555* | 98.0* | 95.8* | 99.2* | 99.8* | 97.9* | 65.3* | 102.2* | 100.0*
COc1cccc(NC(=O)CN(C)C(=O)CC2CCCCC2)c1 | 2.4 | nt | 0.675 | nt | -1.5 | nt | nt | nt | nt | nt | nt
Cn1ccsc1=NS(=O)(=O)c1ccc(C(C)(C)C)cc1 | nt | nt | 0.706 | nt | nt | nt | nt | nt | nt | nt | nt
O=C(NN=Cc1ccccn1)c1ccc(Br)cc1 | nt | nt | 0.623 | nt | nt | nt | nt | nt | nt | nt | nt
CCCNC(=O)c1ccc2c(=O)c(O)c(-c3ccc(Cl)c([N+](=O)[O-])c3)[nH]c2c1 | 1.9 | 13.7* | nt | 11.3* | 16.1* | 11.4 | 12.9* | 11.9 | 9.5 | 11.7 | 13.8
O=C1CN(/N=C/c2ccc([N+](=O)[O-])o2)C(=O)N1 | nt | 99.4* | nt | 99.0* | 76.9* | 99.5* | 40.1* | 101.1* | 48.7* | 71.5* | 99.8*
CCOC(=O)C1C2COc3ccc(Br)cc3C2N2C(=O)N(c3ccccc3)C(=O)[C@@]12C (stereo not given in full) | nt | nt | 0.65 | nt | nt | nt | nt | nt | nt | nt | nt
O=C(NN=C/C=C/c1ccccc1)NC1CCCCC1 | nt | nt | 0.641 | nt | nt | nt | nt | nt | nt | nt | nt
C/C(C=NNC(=O)c1cnccn1)=C\c1ccco1 | nt | nt | 0.618 | nt | nt | nt | nt | nt | nt | nt | nt
CC(C)COc1ccc(Cc2cnc(N)nc2N)cc1 | -4.7 | 12.3* | 0.242* | 6.9 | 16.3* | -1.4 | 9.2* | 2.8 | 7.3 | 5.4 | 10.7
Cc1cc(C(=O)NNC(=O)CCCOc2ccccc2)c(C)o1 | -5.7 | -1.0 | 0.621 | -0.7 | -0.5 | nt | nt | nt | nt | nt | nt
CCn1cc(C(=O)O)c(=O)c2cc(F)c(N3CCN(C(=S)NC(=O)c4cccc(F)c4)CC3)cc21 | 4.0 | 98.1* | 0.0715* | 98.9* | 42.0* | 100.1* | 100.0* | 100.2* | 100.6* | 101.4* | 101.2*
CC(=NNc1cc(Cl)nc(C)n1)c1ccc(Cl)c(Cl)c1 | nt | nt | 0.709 | nt | nt | nt | nt | nt | nt | nt | nt
CC(=O)n1cc(C=NNC(N)=S)c2ccccc21 | nt | nt | 0.708 | nt | nt | nt | nt | nt | nt | nt | nt
O=C(NNC(=O)c1cc(Br)ccc1Cl)c1csc(N2CCOCC2)n1 | 4.9 | 3.0 | 0.726 | -2.6 | -0.6 | nt | nt | nt | nt | nt | nt
O=C(N/N=C/c1ccc([N+](=O)[O-])o1)c1ccncc1 | nt | 93.8* | nt | 18.2* | 23.4* | 96.9* | 19.3* | 33.1* | 15.6* | 19.0 | 63.8*
O=C(O)c1cn(-c2ccc(F)cc2)c2cc(Cl)c(F)cc2c1=O | -5.3 | 52.6* | 0.0655* | 55.3* | 13.6* | 102.1* | 98.9* | 101.5* | 98.0* | 100.0* | 99.2*
COc1ccc(C(C)=NNC(=O)CNC(=O)C2COc3ccccc3O2)c(OC)c1 (stereo not given) | nt | nt | 0.647 | nt | nt | nt | nt | nt | nt | nt | nt
O=C(N/N=C/c1ccc([N+](=O)[O-])o1)c1ccc(O)cc1 | -29.2 | 98.1* | nt | 97.2* | 23.1* | 96.0* | 23.8* | 78.2* | 17.0* | 21.2* | 98.2*
Nc1ccc2c(c1)N1CCN=C1S2 | -11.3 | 1.6 | 0.64 | 2.9 | 1.8 | nt | nt | nt | nt | nt | nt
COc1ccc(-c2nc3ccccn3c2C=O)cc1 | 10.7 | 2.7 | 0.628 | 0.7 | 2.2 | nt | nt | nt | nt | nt | nt
SMILES | Tat export inh | AddAB inh | E coli growth-1 | E coli growth-2 | phage Ecoli inh | AddAB conf | RecBCD counter | bact viab count | RecBCD conf | Ecoli viability | AddAB phage OD
CCn1cc(C(=O)O)c(=O)c2cc(F)c(N3CCN(C(=S)NC(=O)c4c(OC)cccc4OC)CC3)cc21 | 25.9 | 98.9* | 0.0695* | 98.4* | 99.0* | 98.8* | 98.9* | 99.1* | 101.7* | 102.5* | 102.8*
CSc1cccc(NC(=O)CCNC(=O)c2ccco2)c1 | 1.6 | 7.3 | 0.659 | 5.5 | 3.2 | nt | nt | nt | nt | nt | nt
O=C(O)c1cccc(NC(=S)N/N=C/c2ccccn2)c1 | -3.0 | 17.3* | nt | 16.5* | 23.1* | 19.4* | 17.0* | 17.9 | 11.4* | 15.1 | 17.2
COc1ccccc1NC(=O)NNC(=O)c1cc2ccccc2cc1O | 17.8 | 15.0* | 0.622 | 11.9* | 12.3* | 14.3* | 13.8* | 13.9 | 8.2 | 9.3 | 13.7
CC(=O)NC(c1cc(Cl)c2cccnc2c1O)C(C)C (stereo not given) | 0.0 | 3.5 | 0.668 | -0.5 | 8.4 | nt | nt | nt | nt | nt | nt
COc1ccc(C(=O)NN=Cc2c[nH]c3ccccc23)cc1 | nt | nt | 0.65 | nt | nt | nt | nt | nt | nt | nt | nt
CCC(=O)NC(c1ccc(OC)cc1)c1cc(Cl)c2cccnc2c1O (stereo not given) | 0.0 | 26.1* | 0.65 | 23.1* | 20.5* | 20.6* | 22.6* | 18.4 | 12.8* | 17.0 | 21.5*
CCn1cc(C(=O)NCCC(C)C)c(=O)c2cc(F)c(N3CCN(C)CC3)cc21 | 8.9 | 99.8* | 0.066* | 98.7* | 40.2* | 99.4* | 58.5* | 99.5* | 19.0* | 35.7* | 93.2*
CCCCNC(=O)c1cn(CC)c2cc(N3CCN(C)CC3)c(F)cc2c1=O | nt | 99.8* | 0.071* | 98.4* | 96.7* | 98.1* | 99.8* | 99.2* | 102.7* | 104.5* | 104.4*
CCOC1OC(C(=O)N2CCN(Cc3ccccc3)CC2)=CC(c2ccc(C(F)(F)F)cc2)C1CCCO (stereo not given) | nt | nt | 0.688 | nt | nt | nt | nt | nt | nt | nt | nt
CCC(=O)NC(c1ccco1)c1cc(Cl)c2cccnc2c1O (stereo not given) | 4.0 | 16.1* | 0.712 | 15.4* | 12.6* | 5.0 | 11.0* | 0.9 | 2.5 | 4.4 | 17.5
